In the library only some 3.1% were active in any assay of this set; here they are far more common.
mTORC1 inh = Acumen qHTS Assay for Inhibitors of the mTORC1 Signaling Pathway in MEF (Tsc2-/-, p53-/-) Cells: Sytravon; Tsc2-/- p53-/- MEF, phospho-rpS6 immunofluorescence/PI, 24 h; Potency, µM (doses to about 38.3 µM), for the others: at the top dose activity change, negative = inhibition, most hits filed as inhibitors; 0.78% of 44,000 active;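 further: potency means the concentration at half of the fitted maximal effect; plate controls were DMSO for no effect and rapamycin for full effect; nearly all actives have a fitted effect of over 50% in size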
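Plate MEFs (Tsc2-/-, p53-/-, empty vector) in DMEM/10% FBS; after 24 h add compound, incubate 24 h at 37 degree Celsius; fix in PFA/TX-100, block, stain phospho-rpS6 and 10 uM PI; scan at 488 nm; report % positive cells.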
S16 viability = Cell viability qHTS assay in S16 Pmp22-F2sN cells; S16 Pmp22-F2sN Schwann cells viability, CellTiter-Glo, 24 h; Potency, µM (top dose mostly 57.5 µM), without a hit: at the highest dose activity change, negative = cytotoxicity, most hits filed as cytotoxic; 0.48% of 43,000 active; AID 1508642, 2021; further: potency means the concentration at half of the fitted maximal effect; on the % scale 0 is the no-effect control and ±100 the full control effect; nearly all actives have a fitted effect of over 65% in size
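CellTiter-Glo counter-screen, qHTS, 1536-well. Cells: S16(c9) Pmp22-F2sN, 500-1,000/well in DMEM + 10% FBS. Cpd 23 nL pin transfer, 24 h, 37C/5% CO2. Read: luminescence, CCD imager.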
PMP22 txn prim = Cell-based coincidence reporter assay to measure PMP22 gene transcription in S16 Pmp22-F2sN cells - Primary screen. Potency, µM (series often up to 57.5 µM), inactives show top-dose activity change, negative = inhibition, actives largely listed as inhibitors. 2% of 43,000 active. S16 Pmp22-F2sN Schwann cells (luciferase reporters placed in the Pmp22 gene), FLuc/NLuc coincidence luminescence, 24 h; active means clear falling dose curves in both reporters; inconclusive means both reporters move, but less clearly or upward; inactive means either reporter flat; the % is the NLuc reporter signal; further: potency means the concentration at half of the fitted maximal effect; on the % scale 0 is the no-effect control and ±100 the full control effect
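S16(c9) Schwann cells with FLuc/NLuc coincidence reporter in the Pmp22 3' UTR; compounds pin-transferred, 24 h at 37C. Dual-luciferase read: FLuc first, then NLuc after Stop&Glo, each 10 min at room temperature.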
p53null 32C tox = qHTS Screen for Compounds that Selectively Target Cancer Cells with p53 Mutations: Cytotoxicity of p53 Null Cells at the Permissive Temperature | H1299-neo p53 null cells, ATP luminescence, 24 h, 32C | Potency, µM (top dose mostly 46.1 µM), without a hit: at the top dose activity change, negative = cytotoxicity, most hits filed as cytotoxic | 0.62% of 55,000 active | AID 903, 2007;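 further: potency means the concentration at half of the fitted maximal effect; 0% = DMSO only and -100% = full killing by 100 µM tamoxifen; nearly all actives have a fitted effect of over 55% in size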
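H1299-neo, 600 cells/well; overnight 37C; cpd up to 46 uM, 24 h at 32C; ATPlite luminescence after 20 min RT; normalized to DMSO (0%) and tamoxifen 100 uM (100% kill); Hill-fit AC50.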
p53null 39C tox = qHTS Screen for Compounds that Selectively Target Cancer Cells with p53 Mutations: Cytotoxicity of p53 Null Cells at the Nonpermissive Temperature; H1299 p53-null (neo) cells, 39C, ATPlite viability, 24 h; Potency, µM (highest dose often 46.1 µM), without a hit: at the highest dose activity, negative = cell killing, most hits filed as cytotoxic; 0.97% of 55,000 active; AID 904, 2007;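 further: potency means the concentration at half of the fitted maximal effect; 0% = DMSO only and -100% = full killing by 100 µM tamoxifen; nearly all actives have a fitted effect of over 50% in size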
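Temperature-shift cytotoxicity format: compound titrations on p53-null or A138V-expressing H1299 cells held 24 hr at 39C, cell ATP then measured, AC50 from Hill model.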
SKOV3 invasion = Primary qHTS assay for Inhibitors of ovarian cancer metastasis using an organotypic tumor microenvironment (TME) model. SKOV3ip1-GFP adhesion/invasion on 3D omental model, fluorescence. Potency, µM (doses to about 45.8 µM), for the others: at the top dose activity change, negative = inhibition, usual class: inhibitors. 0.1% of 46,000 active. AID 1963576, 2024;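 further: potency means the concentration at half of the fitted maximal effect; plate controls were DMSO wells for no effect and tomatine positive control wells for full effect; nearly all actives have a fitted effect of over 65% in size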
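Adhesion/invasion was scored as fixed GFP-labeled SKOV3ip1 cell counts (488/509 nm), normalized to DMSO and tomatine controls. Cancer cells in serum-free medium, with four compound doses (0.36-46 umol/L), sat 2 hr at RT then 16 hr at 37 C on a 48 hr fibroblast/mesothelial/ECM culture.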
NLuc saturating = Biochemical NLuc saturation counterscreen for small molecule modulators of PMP22 gene expression - Nano-Glo assay | shares compounds with PMP22 txn prim | Secreted NLuc enzyme (filtered S16 cell medium), Nano-Glo luminescence | Potency, µM (doses to about 57.5 µM), for inactives: top-dose activity change, negative = inhibition, usual class: inhibitors | 4% of 690 active | AID 1508638, 2021; further: potency means the concentration at half of the fitted maximal effect; on the % scale 0 is the no-effect control and ±100 the full control effect
NLuc Km ctr = Biochemical coelenterazine-based NLuc counterscreen for small molecule modulators of PMP22 gene expression - Km assay; 5% of 690 active; shares compounds with PMP22 txn prim; secreted NLuc enzyme, coelenterazine luminescence, Km conditions; Potency, µM (titrated, usually from 57.5 µM), inactives show top-dose activity change, negative = inhibition, usual class: inhibitors; further: potency means the concentration at half of the fitted maximal effect; on the % scale 0 is the no-effect control and ±100 the full control effect
FLuc ctr PMP22 = Biochemical FLuc counterscreen for small molecule modulators of PMP22 gene expression. shares compounds with PMP22 txn prim. purified P. pyralis FLuc, luminescence, 10 min. Potency, µM (series often up to 57.5 µM), for inactives: top-dose activity, negative = inhibition, most hits filed as inhibitors. 690 tested, under 10 active. AID 1508640, 2021; further: % of control where 0% means no effect
Target sequence (P08659 whole entry, looked up): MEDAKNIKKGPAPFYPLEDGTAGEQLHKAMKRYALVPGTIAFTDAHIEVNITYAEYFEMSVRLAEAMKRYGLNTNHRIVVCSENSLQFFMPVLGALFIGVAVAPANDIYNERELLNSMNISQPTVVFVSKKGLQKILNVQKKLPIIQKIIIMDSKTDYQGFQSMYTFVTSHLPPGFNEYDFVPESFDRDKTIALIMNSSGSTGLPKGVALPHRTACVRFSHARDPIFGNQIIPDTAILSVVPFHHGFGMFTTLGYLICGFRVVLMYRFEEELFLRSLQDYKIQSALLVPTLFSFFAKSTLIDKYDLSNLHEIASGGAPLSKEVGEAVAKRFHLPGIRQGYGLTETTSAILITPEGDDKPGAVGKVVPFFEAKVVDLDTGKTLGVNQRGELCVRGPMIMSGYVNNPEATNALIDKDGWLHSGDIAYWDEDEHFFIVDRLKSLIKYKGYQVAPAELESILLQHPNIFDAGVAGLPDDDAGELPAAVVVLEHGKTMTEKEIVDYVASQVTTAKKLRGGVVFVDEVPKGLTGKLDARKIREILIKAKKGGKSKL
S16 viab conf = Cell viability qHTS assay in S16 Pmp22-F2sN cells - Confirmatory screen | 7% of 690 active | AID 1508641, 2021 | S16 Schwann cells viability, CellTiter-Glo ATP luminescence, 24 h | Potency, µM (series often up to 57.5 µM), for the others: at the highest dose activity change, negative = viability loss, usual class: cytotoxic | shares compounds with PMP22 txn prim; further: potency means the concentration at half of the fitted maximal effect; on the % scale 0 is the no-effect control and ±100 the full control effect
PMP22 txn conf = Cell-based coincidence reporter assay to measure PMP22 gene transcription in S16 Pmp22-F2sN cells - Confirmatory screen | shares compounds with PMP22 txn prim | S16 Schwann cells Pmp22-F2sN, dual luciferase, 24 h | Potency, µM (highest dose often 57.5 µM), inactives show top-dose activity change, negative = inhibition, actives largely listed as inhibitors | 22% of 690 active | AID 1508646, 2021; active means clear falling dose curves in both reporters; inconclusive means both reporters move, but less clearly or upward; inactive means either reporter flat; the % is the FLuc reporter signal; further: potency means the concentration at half of the fitted maximal effect
* = called active by the depositor; i = inactive; ? = inconclusive; / = no result given. Unless noted, the call rests on the fitted dose curve; in most records, active means well fitted curve in the direction sought with a large enough effect; inconclusive means small, poorly fitted or top-dose-only effect, or another doubt; inactive means no such curve, though single readings can be large; an effect the other way counts as inactive or inconclusive.

SMILES	mTORC1 inh	S16 viability	PMP22 txn prim	p53null 32C tox	p53null 39C tox	SKOV3 invasion	NLuc saturating	NLuc Km ctr	FLuc ctr PMP22	S16 viab conf	PMP22 txn conf
CCCCNc1oc(-c2ccc(COc3ccc(OC)cc3)o2)nc1C#N	-8%	-2%	-26%	-3%	7%	-3%	/	/	/	/	/
O=C(Nc1ccccc1Br)N[C@@H]1CCN(c2ccc(C(F)(F)F)cn2)C1	/	/	/	/	/	1%	/	/	/	/	/
COc1nnc(-c2ccc(N3CCCCC3)c(NC(=O)c3ccc(Cl)cc3)c2)c2ccccc12	0%	3%	15µM*	-5%	-16%	6%	?	0%	4%	-8%	?
CC(C)c1nn(-c2c(Cl)cccc2Cl)c2nc(Cc3ccc(OCCO)cc3)[nH]c(=O)c12	/	/	/	/	/	20%	/	/	/	/	/
O=C(NCCSc1c(-c2ccc(Br)cc2)[nH]c2ccccc12)c1ccc(S(=O)(=O)N2CCOCC2)cc1	-16%	-19%	8µM*	11%	-7%	14%	-10%	5%	9%	1%	?
Cc1cccc(NC(=O)CSc2ccc(-c3ccccn3)nn2)c1	?	-19%	?	-16%	?	?	/	/	/	/	/
CC#CCn1c(N2CCC[C@@H](N)C2)nc2c1c(=O)n(Cc1nc(C)c3ccccc3n1)c(=O)n2C	/	/	/	/	/	-23%	/	/	/	/	/
CCc1ccc2ncc(C(=O)c3ccc(C)c(C)c3)c(N3CCC(C(N)=O)CC3)c2c1	-1%	-8%	13µM*	17%	?	i	5.4µM*	7.7µM*	-1%	-13%	?
